# Results taken from PubChem BioAssay AID1159580 (chemical genetic matrix, 2015).
# Screen size: about 5,500 compounds; about 2,000 (36%) were called active. Not shown: some 18% with an inconclusive outcome. Some of the results follow. Unmarked numbers belong to inactive results. Rule as the data show it: active = normalized growth mostly below about 0.91 (no sharp cut-off); inconclusive = no clear call, values can overlap the other calls; inactive = mostly above about 0.92.
# Experiment: chemical genetic growth profiling, strain panel (AID 1159580);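 also: tested at 20 µM; growth read once vehicle control cultures reached saturation at 30 °C; 1 = growth at the plate median or of vehicle wells; lower values mean less growth of the strain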
# Details: S. cerevisiae deletion strains, growth OD
smiles,measurement,setting,value
Cc1c(O)c(O)cc2c1CC=C1[C@@]2(C)CC[C@@]2(C)C3C[C@](C)(C(=O)O)CC[C@]3(C)CC[C@]12C (some centres not stated),normalized growth,"locus YJR043C, strain POL32, hits give low values",0.914
same,normalized growth,"locus YJR066W, strain TOR1, hits give low values",0.901
same,normalized growth,"locus YKL009W, strain mrt4, hits give low values",0.986
same,normalized growth,"locus YKL068W, hits give low values",0.941 (active)
same,normalized growth,"locus YKL085W, strain MDH1 (second series), hits give low values",0.919 (active)
same,normalized growth,"locus YKL085W, strain MDH1, hits give low values",0.919 (active)
same,normalized growth,"locus YKL160W, strain elf1, hits give low values",0.386 (active)
same,normalized growth,"locus YKR001C, strain vps1, hits give low values",0.728 (active)
same,normalized growth,"locus YKR026C, strain gcn3, hits give low values",0.804 (active)
same,normalized growth,"locus YKR091W, strain srl3, hits give low values",0.8 (active)
same,normalized growth,"locus YLL001W, strain dnm1, hits give low values",0.617 (active)
same,normalized growth,"locus YLL026W, hits give low values",0.496 (active)
same,normalized growth,"locus YLL041C, strain sdh2, hits give low values",0.645 (active)
same,normalized growth,"locus YLR027C, strain aat2, hits give low values",0.433 (active)
same,normalized growth,"locus YLR039C, strain RIC1, hits give low values",0.616 (active)
same,normalized growth,"locus YLR058C, strain SHM2, hits give low values",0.894
same,normalized growth,"locus YLR102C, strain apc9, hits give low values",0.984
same,normalized growth,"locus YLR113W, strain HOG1, hits give low values",0.651 (active)
same,normalized growth,"locus YLR221C, strain rsa3, hits give low values",0.4 (active)
same,normalized growth,"locus YLR258W, strain gsy2, hits give low values",0.398 (active)
same,normalized growth,"locus YLR262C, strain YPT6 (second series), hits give low values",0.186 (active)
same,normalized growth,"locus YLR262C, strain YPT6, hits give low values",0.609
same,normalized growth,"locus YLR268W, strain sec22, hits give low values",0.891
same,normalized growth,"locus YLR320W, strain mms22, hits give low values",0.221 (active)
same,normalized growth,"locus YLR330W, strain CHS5, hits give low values",0.877 (active)
same,normalized growth,"locus YLR342W, strain FKS1 (second series), hits give low values",0.868
same,normalized growth,"locus YLR342W, strain FKS1, hits give low values",0.561 (active)
same,normalized growth,"locus YLR357W, strain rsc2, hits give low values",0.657 (active)
same,normalized growth,"locus YLR370C, strain arc18, hits give low values",0.63 (active)
same,normalized growth,"locus YLR371W, strain rom2, hits give low values",0.912
same,normalized growth,"locus YLR384C, strain iki3, hits give low values",0.885 (active)
same,normalized growth,"locus YLR418C, strain cdc73, hits give low values",0.645 (active)
same,normalized growth,"locus YML016C, strain PPZ1, hits give low values",0.927
same,normalized growth,"locus YML032C, strain rad52, hits give low values",0.96
same,normalized growth,"locus YML120C, strain ndi1, hits give low values",0.568 (active)
same,normalized growth,"locus YML124C, strain tub3, hits give low values",0.971
same,normalized growth,"locus YMR058W, strain fet3, hits give low values",0.0953 (active)
same,normalized growth,"locus YMR078C, strain ctf18, hits give low values",0.984
same,normalized growth,"locus YMR125W, strain sto1, hits give low values",0.483 (active)
same,normalized growth,"locus YMR129W, hits give low values",0.764 (active)
same,normalized growth,"locus YMR205C, strain PFK2, hits give low values",0.364 (active)
same,normalized growth,"locus YMR223W, strain ubp8, hits give low values",0.906
same,normalized growth,"locus YMR231W, strain pep5, hits give low values",0.361 (active)
same,normalized growth,"locus YMR307W, strain GAS1, hits give low values",0.782
same,normalized growth,"locus YNL067W, strain RPL9B, hits give low values",0.918
same,normalized growth,"locus YNL071W, strain lat1, hits give low values",0.0934 (active)
same,normalized growth,"locus YNL183C, strain NPR1, hits give low values",0.837
same,normalized growth,"locus YNL209W, strain ssb2, hits give low values",0.376 (active)
same,normalized growth,"locus YNL233W, strain BNI4, hits give low values",0.873
same,normalized growth,"locus YNL248C, strain rpa49, hits give low values",0.741 (active)
same,normalized growth,"locus YNL250W, strain rad50, hits give low values",0.972
same,normalized growth,"locus YNL271C, strain bni1, hits give low values",0.991
same,normalized growth,"locus YNL298W, strain CLA4, hits give low values",1.01
same,normalized growth,"locus YNL307C, strain MCK1, hits give low values",0.822 (active)
same,normalized growth,"locus YNL322C, strain KRE1 (second series), hits give low values",0.935
same,normalized growth,"locus YNL322C, strain KRE1, hits give low values",0.937
same,normalized growth,"locus YNR049C, strain mso1, hits give low values",0.72 (active)
same,normalized growth,"locus YNR052C, strain pop2, hits give low values",0.977
same,normalized growth,"locus YOL012C, strain htz1",0.648
same,normalized growth,"locus YOL147C, strain pex11, hits give low values",0.976
same,normalized growth,"locus YOR001W, strain rrp6, hits give low values",0.683 (active)
same,normalized growth,"locus YOR061W, strain CKA2, hits give low values",0.934
same,normalized growth,"locus YOR069W, strain VPS5, hits give low values",0.945
same,normalized growth,"locus YOR070C, strain gyp1, hits give low values",0.393 (active)
same,normalized growth,"locus YOR080W, strain dia2, hits give low values",0.697 (active)
same,normalized growth,"locus YOR083W, strain WHI5, hits give low values",0.656 (active)
same,normalized growth,"locus YOR106W, strain vam3, hits give low values",0.331 (active)
same,normalized growth,"locus YOR136W, strain idh2, hits give low values",1
same,normalized growth,"locus YOR144C, strain elg1, hits give low values",0.977
same,normalized growth,"locus YOR184W, strain ser1, hits give low values",0.812 (active)
same,normalized growth,"locus YOR231W, strain MKK1, hits give low values",0.917
same,normalized growth,"locus YOR265W, strain rbl2, hits give low values",0.479 (active)
same,normalized growth,"locus YOR270C, strain vph1, hits give low values",0.273 (active)
same,normalized growth,"locus YOR290C, strain snf2, hits give low values",0.434 (active)
same,normalized growth,"locus YOR316C, strain cot1, hits give low values",0.981
same,normalized growth,"locus YPL051W, strain arl3, hits give low values",0.248 (active)
same,normalized growth,"locus YPL055C, strain LGE1, hits give low values",0.755 (active)
same,normalized growth,"locus YPL078C, strain atp4, hits give low values",0.62 (active)
same,normalized growth,"locus YPL106C, strain sse1, hits give low values",0.507 (active)
same,normalized growth,"locus YPL240C, strain hsp82, hits give low values",0.417 (active)
same,normalized growth,"locus YPL241C, strain CIN2, hits give low values",0.96
same,normalized growth,"locus YPL256C, strain CLN2, hits give low values",0.856
same,normalized growth,"locus YPR119W, strain clb2, hits give low values",0.979
same,normalized growth,"locus YPR141C, strain kar3, hits give low values",0.956
same,normalized growth,"locus YPR163C, strain tif3, hits give low values",0.924
same,normalized growth,"locus YPR167C, strain met16, hits give low values",0.948
same,normalized growth,"strain wtn01, hits give low values",0.93
